Bioassay records as filed in PubChem.
Rows were chosen to be rich in hits. Some 0.92% of all compounds tested hit in one or more screens of this group.
Mtb hypoxia inh: PubChem AID 1159583 | M. tuberculosis hypoxia-regulated fluorescent reporter, fluorescence | fluorescence inhibition, % (concentration not given with the values) | 0.1% of 300,000 active; in the data active = fluorescence inhibition mostly above about 23%, no sharp cut-off; inactive = mostly below about 17%
FadD28 FP inh: inhibitors of FadD28 bisubstrate probe binding, primary screen, biochemical, fluorescence polarization, single point. Mycobacterium tuberculosis FadD28 fatty-acid-AMP ligase. inhibition, % at 12.5 µM. 0.22% of 360,000 active. AID 588549, 2011; in the data active = inhibition above about 8.5%, passing the limit was not always enough; inconclusive = no clear call, values can overlap the other calls
Mtb bLac sens: beta-lactam sensitization of Mtb H37Rv, H37Rv | inhibition, % at 25 µM | M. tuberculosis H37Rv growth with meropenem, percent inhibition | 0.27% of 330,000 active; call rule not given here;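 also: growth measured after seven days incubation then overnight dye step; 0% = bacteria only wells and 100% = bacteria with antibiotic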
RecA intein inh: Mtb RecA intein splicing inhibitors, primary screen, biochemical, fluorescence, HTS. Protein RecA (Mycobacterium tuberculosis (strain ATCC 25618 / H37Rv)), P9WHJ3. cell-free RecA intein splicing. inhibition, % (no concentration beside the values). 0.75% of 290,000 active; in the data active = inhibition above about 30%; inconclusive = no clear call, values can overlap the other calls;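 also: 0% = vehicle wells and 100% = reference inhibitor control wells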
UGM FP inh: M. tuberculosis UGM enzyme inhibitors, primary screen, biochemical, fluorescence polarization, single point; UDP-galactopyranose mutase (Mycobacterium tuberculosis (strain ATCC 25618 / H37Rv)), …; purified UGM, fluorescence polarization probe displacement; inhibition, % at 10 µM; 0.06% of 320,000 active; AID 504406, 2011; in the data active = inhibition above about 10%, passing the limit was not always enough; inconclusive = no clear call, values can overlap the other calls
Target sequence (P9WIQ1 whole entry, looked up): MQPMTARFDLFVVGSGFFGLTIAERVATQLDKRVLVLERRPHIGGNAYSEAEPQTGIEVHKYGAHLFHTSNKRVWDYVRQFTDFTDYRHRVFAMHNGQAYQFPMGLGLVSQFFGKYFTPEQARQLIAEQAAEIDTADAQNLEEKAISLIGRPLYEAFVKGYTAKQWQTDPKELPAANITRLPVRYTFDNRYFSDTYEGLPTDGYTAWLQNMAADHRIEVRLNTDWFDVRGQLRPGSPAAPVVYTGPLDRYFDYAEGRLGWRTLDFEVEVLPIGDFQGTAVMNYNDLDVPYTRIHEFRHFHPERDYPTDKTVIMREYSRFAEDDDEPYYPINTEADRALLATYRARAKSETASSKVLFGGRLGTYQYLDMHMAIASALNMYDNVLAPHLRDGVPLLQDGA
Rv3671c inh: Rv3671c serine protease inhibitors, primary screen, biochemical, fluorescence polarization, M. tuberculosis H37Rv; P9WHR9; inhibition, % at 5.96 µM; 0.048% of 320,000 active; AID 2606, 2010; in the data active = inhibition above about 38%;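 also: extracellular domain of Rv3671c used as enzyme; 0% = enzyme with DMSO and 100% = no enzyme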
The depositor's hits bear a star; ? = inconclusive; . = no result given.

SMILES	Mtb hypoxia inh	FadD28 FP inh	Mtb bLac sens	RecA intein inh	UGM FP inh	Rv3671c inh
O=c1cc(CSc2nnnn2-c2ccccc2)[nH]c2[nH]n(-c3ccccc3)c(=O)c12	.	8.9*	-9.8	1.3	-0.3	8.2
Cc1nn(C)c(C)c1C1C(C#N)=C(N)Oc2n[nH]c(C)c21 (stereo not drawn)	-1.2	-2.5	-1.2	43.5*	2.0	-1.6
CC1(C)Cc2ccccc2-c2nc(NN)[nH]c(=O)c21	3.1	-4.5	-2.9	-4.5	0.5	3.6
COc1ccc(Br)cc1CNC(=O)C1CCN(c2nnc(N3CCCC3=O)s2)CC1	6.4	-1.3	-2.3	-37.6	1.2	-6.3
CCCCc1ccc(NC(=O)COCC)cc1	.	-0.9	16.8	-2.0	0.7	-5.2
CCCCCCCC[n+]1cccc(C(=O)N(CC)CC)c1	12.3	-4.5	-3.6	-2.2	2.8	-7.9
CCOC(=O)N1CCC2(CC1)C(C#N)=C(N)Oc1n[nH]c(CSc3ccc(C)cc3)c12	.	-7.6	-2.2	50.5*	1.2	4.7
COC(=O)CSc1nc(N)nc(C)c1Br	.	1.0	-3.2	.	4.4	0.2
CC(C)(C)c1cc(NC(=O)CCl)n(-c2ccccc2)n1	24.4	0.7	97.5	38.1*	0.3	-1.0
O=C(NCc1ccc(F)cc1)c1ccc(CS(=O)(=O)c2ccc(Br)cc2)o1	10.0	-1.5	-6.6	-1.1	-2.8	-6.3
CCCCCCCCCCCCCCCC[n+]1ccccc1	14.0	31.8*	.	.	.	.
Cc1ccc(SCc2[nH]nc3c2C2(C(=O)Nc4ccc([N+](=O)[O-])cc42)C(C#N)=C(N)O3)cc1 (stereo not drawn)	-3.7	-3.6	22.5	12.5	0.2	-2.9
COc1cc(-c2ccc(Nc3ccccc3C(=O)O)c(OC)c2)ccc1Nc1ccccc1C(=O)O	0.0	77.6*	.	.	.	.
O=C(O)c1ccc(-n2[nH]c3c(c2=O)CCCC3)cc1	12.0	0.2	-4.2	2.4	3.5	6.7
CCCc1[nH]nc2c1C(c1ccc(OCCN3CCOCC3)c(OCC)c1)C(C#N)=C(N)O2 (stereo not drawn)	10.2	-3.5	6.5	44.4*	-0.8	-3.0
COc1ccc(N2C(=O)C(Cl)=C(NCc3ccccc3)C2=O)cc1	.	-3.4	33.5	35.7*	3.4	-11.0
Cc1cccc(C)c1NC(=S)N=Nc1c(O)n(C)c2ccc(S(=O)(=O)N3CCOCC3)cc12	4.9	-2.7	8.6	45.7*	0.3	1.7
CCOC(=O)CSc1ncnc2c1nnn2-c1ccc(F)cc1	9.4	-1.1	99.6	23.5	-1.8	6.1
CCCCCCC[n+]1ccc(-c2cc[n+](CCCCCCC)cc2)cc1	81.3*	-0.4	98.9	4.7	-1.6	-3.5
COc1ccc(/C=N/NC(=O)c2nn(-c3ccc(C)c(C)c3)c(=O)c3ccccc23)cc1	.	-1.9	3.0	-1.5	5.3	-21.3
CCOC(=O)CSc1ccc2ccccc2n1	4.0	0.0	19.0	-0.1	-0.8	0.6
COc1cccc(NC(=O)Nc2ccc(C(C)(C)C)cc2)c1	-6.7	19.1*	.	-2.3	.	.
COc1ccc(CN2C(=O)NC(=O)/C(=C\c3ccco3)C2=O)cc1	.	?	-4.2	-0.4	1.1	-16.6
CCOC(=O)C1=C(Cc2ccc(C)cc2)C(=O)c2ccccc2C1=O	.	.	36.9	60.6*	-1.2	-30.9
CCC(C)C1C(C#N)=C(N)Oc2n[nH]c(C)c21 (stereo not drawn)	6.2	-1.1	-5.7	0.7	-0.7	2.5
SMILES	Mtb hypoxia inh	FadD28 FP inh	Mtb bLac sens	RecA intein inh	UGM FP inh	Rv3671c inh
CCCS(=O)(=O)c1nnnn1-c1cccc(OC)c1	16.8	-2.4	100.5	90.6*	0.4	3.6
Cc1ccc(S(=O)(=O)NC(CCCCN)C(=O)CCl)cc1 (stereo not drawn)	2.0	.	.	.	.	.
CCc1cccc2c(C(=O)COC(=O)c3nccnc3N)c[nH]c12	5.8	2.8	0.4	-1.2	0.1	5.1
COc1ccc(S(=O)(=O)N2CCN(CCc3ccccc3)CC2)c(OC)c1	-13.4	-2.6	-4.0	-0.3	1.2	3.8
COc1cccc(NC(=O)CN(C)C(=O)c2cc3c(s2)CCCCC3)c1	3.1	12.6*	2.1	.	0.9	-3.6
Cc1cccc(NC(=O)CN2C(=O)N/C(=C/c3cc(C)n(C(C)C)c3C)C2=O)c1	-3.0	41.7*	0.8	-1.2	0.7	-1.3
O=C(N=c1ccn(-c2nc3ccccc3nc2NS(=O)(=O)c2ccc(Cl)cc2)cc1)c1cccs1	1.1	-2.5	0.9	-291.6	17.2*	-14.0
Cc1cc(Br)c2c(c1)/C(=C/C(=O)c1cccs1)C(=O)N2	9.3	-3.7	95.0	78.1*	-1.8	-8.8
Cc1ccc2c(c1)-c1c(ssc1=S)C(C)(C)N2C(=O)CSC1=NCCS1	1.4	-2.2	?	30.1*	1.6	1.1
CCOC(=O)CN1C=C(c2ccc3ccccc3n2)C(C[N+](=O)[O-])c2ccccc21 (stereo not drawn)	9.2	-4.0	-8.4	-115.4	17.5*	5.0
CN(c1ccccc1)c1ccc(/C=C(/CCC(=O)O)c2nc3ccccc3s2)cc1[N+](=O)[O-]	6.6	19.3*	.	.	.	.
COc1nc(NC(C)C)nc(N(C#N)CN2C(=O)c3ccccc3S2(=O)=O)n1	-0.8	-1.9	4.3	60.9*	0.2	-1.2
CC1=C(C#N)c2nc(N)c(C#N)c(C)c2/C1=C\c1ccc(-c2ccccc2C(=O)O)o1	10.6	11.8*	.	-3.7	.	.
CC(=O)N(C)Cc1ccc(C(=O)CCl)cc1	12.8	-0.3	9.1	37.0*	2.3	5.4
CCOc1ccc(C2C(C#N)=C(N)Oc3nc[nH]c(=O)c32)cc1 (stereo not drawn)	-1.4	-1.7	0.3	-11.9	-2.6	1.4
O=C(Cc1ccccc1)NCC(=O)Nc1cc(Cl)ccc1Cl	12.0	.	.	-0.3	.	.
Cc1ccccc1NC(=O)CSc1ccc(-c2ccccn2)nn1	39.5*	-2.4	94.1	-2.0	2.5	3.2
CCc1cccc2c(C(=O)CSc3nncn3-c3ccc(OC)cc3)c[nH]c12	9.0	13.7*	9.0	1.3	0.4	-6.2
Cc1ccc(S(=O)(=O)/N=C2/NC(=O)/C(=C/c3ccc(Br)o3)S2)cc1	4.9	3.0	-8.3	-5.0	2.4	-14.9
